# Most compounds without a hit are left out; they make up all but 6% or so of the library.
# ERK AVP inh: blocks ERK signaling stimulated by vasopressin | actives 0.99% (n = 72,000) | HEK293-V1b, vasopressin-stimulated pERK AlphaScreen | Potency, µM (titrated, usually from 57.5 µM), inactives show at the highest dose activity, negative = inhibition, most hits filed as inhibitors; further: on the % scale 0 is the no-effect control and ±100 the full control effect; nearly all actives have a fitted effect of over 55% in size
#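 HEK293 cells stably expressing V1b receptor, preincubated 30 min at 37 °C with compound, then stimulated 5 min with 25 nM vasopressin. Phospho-ERK by AlphaScreen SureFire after 5 h RT; normalized to DMSO and vasopressin; AC50 by Hill fit.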
# CRE-bla Fsk: modulators of forskolin-stimulated CRE signaling in CHO cells. CHO CRE-bla reporter (cAMP response element driving beta-lactamase), forskolin EC10, beta-lactamase ratio. Potency, µM (highest dose often 38.2 µM), for inactives: top-dose activity change, negative = inhibition, most hits filed as activators. actives 2.5% (n = 71,000). AID 662; active means well fitted activation curve with a large enough effect in the signal ratio, with a control signal flat, not every such curve was filed as active; inconclusive means small, poorly fitted or top-dose-only effect, or effect the other way, or a change in a side signal; the % refers to the signal ratio; further: % of control where 0% means no effect
#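 qHTS titration format; CRE-bla CHO reporter; stimulus EC10 NKH 477, a water-soluble forskolin. Read: CCF4 460/530 nm ratio. Potency expressed as AC50 for activators or inhibitors.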
# TSHR agonist: agonists of human thyroid stimulating hormone receptor. actives 0.48% (n = 73,000). P16473. HEK293-CNG-TSHR cells (CNG channel as cAMP sensor), membrane potential dye, cAMP. Potency, µM (doses to about 57.1 µM), inactives show at the highest dose activation, usual class: activators. AID 926; active means well fitted activation curve with a large enough effect in the main read-out, with a control signal flat, not every such curve was filed as active; inconclusive means small, poorly fitted or top-dose-only effect, or a change in a side signal; inactive means no such curve, though single readings can be large or run the other way; % of control where 0% means no effect;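 further: the control signal comes from parental cells without the receptor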
# Target sequence (P16473 whole entry, looked up): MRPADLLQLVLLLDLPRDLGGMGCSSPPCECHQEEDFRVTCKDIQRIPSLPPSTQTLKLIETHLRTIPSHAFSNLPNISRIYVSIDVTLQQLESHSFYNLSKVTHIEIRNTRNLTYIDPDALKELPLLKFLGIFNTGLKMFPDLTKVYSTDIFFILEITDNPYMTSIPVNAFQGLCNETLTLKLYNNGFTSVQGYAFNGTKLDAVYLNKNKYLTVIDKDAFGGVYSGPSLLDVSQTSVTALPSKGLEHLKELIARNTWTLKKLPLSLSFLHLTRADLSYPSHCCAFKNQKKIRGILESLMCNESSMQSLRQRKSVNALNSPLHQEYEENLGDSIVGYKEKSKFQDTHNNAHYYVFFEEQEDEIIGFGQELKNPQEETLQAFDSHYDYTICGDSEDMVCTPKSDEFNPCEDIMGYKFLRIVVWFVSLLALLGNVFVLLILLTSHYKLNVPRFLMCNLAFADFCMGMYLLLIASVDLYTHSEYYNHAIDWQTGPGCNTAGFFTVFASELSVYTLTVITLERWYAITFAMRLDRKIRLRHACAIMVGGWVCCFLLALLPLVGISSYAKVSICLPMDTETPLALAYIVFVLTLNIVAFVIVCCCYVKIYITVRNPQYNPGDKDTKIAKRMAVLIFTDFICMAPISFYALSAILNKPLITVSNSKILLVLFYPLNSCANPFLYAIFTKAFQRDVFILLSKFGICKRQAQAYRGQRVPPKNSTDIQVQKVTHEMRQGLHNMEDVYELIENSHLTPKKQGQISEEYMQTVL
#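 HEK 293 cells stably expressing TSHR and a modified CNG channel, with CNG-only parental cells as counterscreen, were preloaded 60 min at room temperature with membrane potential dye containing 100 uM RO 20-1724. Compound exposure was 30 min, and depolarization was read as fluorescence at 590 nm.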
# HEK293 cAMP ctrl: parental HEK293 cAMP activation (counter-screen); parental HEK293 CNG cAMP sensor, membrane potential fluorescence; Potency, µM (titrated, usually from 57.1 µM), without a hit: at the top dose activation, actives largely listed as activators; actives 2.5% (n = 73,000); AID 938; further: % of control where 0% means no effect; nearly all actives have a fitted effect of over 55% in size
#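 Counterscreen for endogenous-receptor signalling: CNG-channel HEK 293 cells report cAMP rise by membrane depolarization. After 60 min dye equilibration with 100 uM RO 20-1724, compounds incubated 30 min before bottom-read fluorescence at 590 nm.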
# * = called active by the depositor; u = inconclusive; x = no result given; ! = not confirmed by another sample; [ ] = another dose, or the depositor's remark. Unless noted, the call rests on the fitted dose curve; in most records, active means well fitted curve in the direction sought with a large enough effect; inconclusive means small, poorly fitted or top-dose-only effect, or another doubt; inactive means no such curve, though single readings can be large; an effect the other way counts as inactive or inconclusive. Potency means the concentration at half of the fitted maximal effect.
SMILES,ERK AVP inh,CRE-bla Fsk,TSHR agonist,HEK293 cAMP ctrl
Cn1nc(-c2ccc(Cl)cc2)c2cc(C(=O)NCC3CCCO3)sc21 (centres undefined),u,5µM*,3%,13%
CCOC(=O)c1c(C)n(C)c2ccc(OCC(O)CN(CC)CC)cc12 (centres undefined),-13%,17%,6%,14%
O=Nc1c(-c2c(O)[nH]c3ccccc23)[nH]c2ccccc12,10µM*,u,u,-105%
O=c1c(-c2ccc(F)cc2)nc2cnc(N3CCOCC3)nc2n1Cc1cccs1,10%,u,-1%,15%
O=C(CCC1COc2ccccc2O1)Nc1ccccn1 (centres undefined),2%,10µM*,10%,4%
Cn1c(/C(C#N)=C(\O)COc2ccc3ccccc3c2)nc2ccccc21,22%,-7%,u,16µM*
COC(=O)CSc1nc(N2CCCCC2)c2c(c1C#N)CCCC2,17%,-18%,x,26%
FC(F)C(F)(F)C(F)(F)C(F)(F)c1cc(-c2ccccc2)n[nH]1,2.5µM*,u,0%,-6%
CN(C)CCNC(=O)c1ccc(Cc2nc3ccccc3[nH]2)cc1,x,x,-2%,-3%
COC(=O)[C@H](C)NC(=O)Nc1ccc(OC)c(OC)c1,-9%,u,1%,14%
c1coc(Cn2nnnc2CN2CCN(C3CCCCC3)CC2)c1,19%,-5%,0%,19%
COc1cc(-c2nc(S(=O)(=O)c3ccc(C)cc3)c(N(C)C)o2)cc(OC)c1OC,-13%,2µM*,10%,2%
N#Cc1cc2cc3c(cc2nc1N1CCCCC1)OCCO3,20%,u,u,u
CC#CCN(CC#CC)S(=O)(=O)c1ccc(-n2cnnn2)c(OC)c1,16%,5%,u,13µM*
COC(=O)c1ccc(C(NC(=O)OCc2ccccc2)/C(F)=C/[C@@H](C)C(=O)N(C)Cc2cccnc2)cc1 (some centres undefined),-15%,-5%,x,26%
C[C@@H]1C=C[C@](Cc2ccccc2)(C(=O)NCCc2c[nH]c3ccccc23)N1C(=O)c1ccccc1,-7%,-14%,u,2.5µM*
O=C(Nc1cccc2cccnc12)[C@@H]1[C@@H](C(=O)O)[C@H]2CC[C@@H]1O2,-9%[11.5 µM],-4%[7.6 µM],0%[11.4 µM],3%[11.4 µM]
Cc1noc(C)c1-c1cc(NC2CCNCC2)ncn1,18%,6%,1%,4%
Cc1ccc(-n2nnnc2SCC(=O)c2cc(C)n(-c3cc(C)on3)c2C)c(C)c1,14%,-9%,23%[11.4 µM],25%
CC(=O)OC(C(=O)c1ccccc1)c1ccccc1 (centres undefined),7%,-8%,12%,17%
FC(F)(F)c1cccc(-c2noc(-c3cc(-c4ccccc4)c(C(F)(F)F)s3)n2)c1,13%,x,-1%,3%
COC(=O)c1ccc(Cn2cnc3c(cnn3-c3ccc(F)cc3)c2=O)o1,-13%,u,u,u
O=C1OC(=O)[C@@H]2[C@@H]1[C@@H]1CC[C@H]2O1,-14%,3.2µM*!,0%,20%
O=C(c1ccco1)N1CCC(c2nc(-c3ccc(F)cc3)no2)CC1,16%,u,u,20µM*
COCCn1c(=O)c(-c2cccc(C#N)c2)nc2cnc(N3CCN(C)CC3)nc21,-26%,13µM*,-7%,-16%
SMILES,ERK AVP inh,CRE-bla Fsk,TSHR agonist,HEK293 cAMP ctrl
COC(=O)N1CCC[C@@]2(CCN(C(=O)Nc3ccccc3)C2)C1,-6%,-5%,12%,12%
Cc1nn(C)c(C)c1CNC(=O)c1cc2n(n1)C(C(F)(F)F)CC(c1cccs1)N2 (centres undefined),32µM*,4%,11%,18%
O=C(O)CC12C[C@H]3C[C@@H](CC(O)(C3)C1)C2,21%[11.5 µM],-6%[7.6 µM],2%[11.4 µM],20%[11.4 µM]
Cc1ccc(-c2nn(C)c(=O)c3ccccc23)cc1S(=O)(=O)NCCO,u,10µM*,4%,6%
CC(C)c1ccc(Cn2ccc3c4c(N)nc(NC5CC5)nc4ccc32)cc1,-12%,13µM*,u,-55%
CC1Cc2nc(SCC(=O)Nc3ccc4c(c3)OCCO4)n(C)c(=O)c2S1 (centres undefined),7%,-13%,7%,13%
COc1ccccc1OCCn1cc(C(=O)c2ccco2)c2ccccc21,u,u,u,25µM*
O=C(NCCCN1CCOCC1)c1ccc(-n2c(=O)c(=O)[nH]c3ccccc32)cc1,x,x,3%,-16%
COc1ccc(C(=O)COC(=O)CCN=C2NS(=O)(=O)c3ccccc32)cc1OC,u,10µM*,4%,1%
CC(C#N)Sc1ncnc2sc3c(c12)CCC3 (centres undefined),-68%,u,u,25µM*
CCC1=C2CC[C@H]3C(=O)N(c4ccccc4)C(=O)[C@H]3[C@H]2[C@@]2(Cc3ccccc3)C(=O)N(CC(=O)OC)C(=O)N2C1=O,-12%,x,x,x
CC(C)CC(c1nnnn1C1CCCC1)N1CCN(C(=O)c2ccco2)CC1 (centres undefined),-1%,1%,u,7.9µM*
C#CCOC(=O)NC(/C=C/CCCC)c1ccccc1 (centres undefined),0%,10%,u,u
COc1cc2c(cc1OC)C(=O)OC2,6%,x,x,x
CCOC(=O)c1c(C)c(C(=O)Nc2cc(F)ccc2F)c(C)n1C,-15%,u,u,7.9µM*
COc1cc2c(cc1OC)-c1nncn1C(C)(C)C2,-22%,13µM*,0%,1%
COC(=O)[C@@]1(Cc2ccccc2)C=C[C@@H](C)N1C(=O)c1ccccc1,26%,-22%,u,32µM*
O=C(CCN1C(=O)c2ccccc2C1=O)N1CCN(C(=O)c2ccccc2)CC1,0%,18%,25µM*,28%
COc1ccc(-n2c(=O)c(-c3cccs3)nc3cnc(Oc4ccccc4)nc32)cc1,-7%,u,9%,25%
CC(C)CCCC(C)C1CCC2C3CC=C4CC(=O)CC[C@@]4(C)C3CC[C@@]12C (some centres undefined),15%,x,x,x
CCCn1c(SCC(=O)Nc2ccccc2C(=O)OC)nc2c1c(=O)n(C)c(=O)n2C,-5%,15%,u,u
CCC(C)(C(=O)NC1CCCC1)N(Cc1cccs1)C(=O)Cc1cccs1 (centres undefined),20%,u,u,2.5µM*
COc1ccc(NC(=O)N2CC3(CCN(C(=O)c4ccc(OC)cc4)CC3)C2)cc1,7%,-7%,5%,16%
CCSC1(SCC)N=C(N)C2(C#N)C(c3ccccc3)NC(C)=C(C)C12C#N (centres undefined),-21%,-4%,25µM*,12%

# Screens: PubChem, National Center for Advancing Translational Sciences (NCATS)
